Results filed as inconclusive are left out. Calls of active or inactive are those of the source. The call rests on the fitted dose curve.

The test can be described thus: S16 Schwann cell PMP22 intronic element beta-lactamase assay (AID 624044). Further: nearly all actives have a fitted effect of over 15% in size. As to conditions: S16 rat Schwann cells, PMP22 element beta-lactamase FRET, 24 h; series mostly up to 38.3 µM. The method in brief: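 Rat S16 Schwann cells with beta-Lac driven by a PMP22 intronic element, compound-treated 24 h at 37 °C. LiveBLAzer FRET B/G read: 460 nm normalized to potassium clavulanate vs DMSO; 535 nm FRET as viability; concentration-effect curves classified.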
Turning to `CC(=O)Oc1cccc(O)c1`, the compound was classed as inactive.
The value for `c1ccc2[nH]ccc2c1` was “inactive”; that for `OCc1ccc(Cl)cc1Cl` was “inactive”.
The value for `CCOc1cc(NC(C)=O)ccc1C(=O)OC` was “inactive”; that for `CCCOC(=O)c1ccc(N)cc1` was “inactive”; that for `NNC(=O)CP(=O)(c1ccccc1)c1ccccc1` was “inactive”.
Turning to `CC(C)c1cc2c(cc1S(=O)(=O)O)[C@@]1(C)CCC[C@@](C)(C(=O)O)[C@@H]1CC2`, the outcome was inactive.
`COc1ccc2cc(CCC(C)=O)ccc2c1`: the compound was classed as inactive.
Under `CN1CCCN=C1COC(=O)C(O)(c1ccccc1)C1CCCCC1` (centres undefined) stands “inactive”; under `O=C1c2ccccc2C(=O)C1c1ccc(Br)cc1`, “inactive”.
As to `Cc1ccccc1N=Nc1ccc(N=Nc2c(O)ccc3ccccc23)c(C)c1`, the outcome was inactive.
Under `Cc1ccsc1C(=CCCN1CCC[C@@H](C(=O)O)C1)c1sccc1C` stands “inactive”; under `CC(C)C[C@@H](N)C(=O)O`, “inactive”.
In the case of `Cc1ccc(S(=O)(=O)NC(=O)NC2CCCCCCC2)cc1`, the call was inactive.
Under `NNc1nnc(NN)c2ccccc12` stands “inactive”; under `CCOC(=O)c1cccnc1`, “inactive”.
Under `NC(=O)CC[C@@H](N)C(=O)O` stands “inactive”.
The value for `O=C(CN1CCNCC1)NC1CCCCC1` was “inactive”; that for `CCCCC1(COC(=O)CCC(=O)O)C(=O)N(c2ccccc2)N(c2ccccc2)C1=O` was “inactive”.
Take `CC(O)CCCCn1c(=O)c2c(ncn2C)n(C)c1=O` (centres undefined): the outcome was inactive.
The value for `CCN1CC(CCN2CCOCC2)C(c2ccccc2)(c2ccccc2)C1=O` (centres undefined) was “inactive”; that for `O=C(O)Cn1c(C(=O)Nc2nc(-c3ccccc3Cl)cs2)cc2ccccc21` was “inactive”.
The value for `CCS(=O)(=O)CCn1c([N+](=O)[O-])cnc1C` was “inactive”.
The value for `NCc1ccc(S(N)(=O)=O)cc1` was “inactive”.
Take `O=C(Cn1ccnc1[N+](=O)[O-])NCc1ccccc1`: the outcome was inactive.
The value for `CCCCCCCCCCCCCCCCC(C(=O)O)C(O)(CC(=O)O)C(=O)O` (centres undefined) was “inactive”; that for `COc1cc(O)cc(O)c1` was “inactive”.
As for `CN(C/C=C/C#CC(C)(C)C)Cc1cccc2ccccc12`, the call was inactive.
Turning to `NC(N)=NS(=O)(=O)c1ccc(N)cc1`, the compound was classed as inactive.
`CC(C)(C)C(=O)OCOC(=O)[C@@H]1N2C(=O)[C@@H](NC(=O)[C@H](N)c3ccccc3)[C@H]2SC1(C)C`: the call was inactive.
Under `O=S1(=O)OC(c2ccc(O)cc2)(c2ccc(O)cc2)c2ccccc21` stands “inactive”; under `CCCNC(C)(C)COC(=O)c1ccccc1`, “inactive”.
With `CC(=O)SC[C@@H](Cc1ccccc1)C(=O)NCC(=O)OCc1ccccc1`, the call was inactive.
Turning to `C[C@@H](N)C(=O)O`, the outcome was inactive.
The value for `Cc1cc(OI)c(C(C)C)cc1-c1cc(C(C)C)c(OI)cc1C` was “inactive”; that for `NC(N)=NCCN1CCCCCCC1` was “inactive”.
Under `CCN(CC)S(=O)(=O)c1ccc(C(=O)O)cc1` stands “inactive”; under `CCc1nnc(NS(=O)(=O)c2ccc(N)cc2)s1`, “inactive”; under `Nc1ccc(C(=O)Oc2ccccc2)c(O)c1`, “inactive”.

These data come from PubChem BioAssay (NCATS).
